Several values for one entry are separate records, joined by “and”; a condition that tells them apart may be missing. Equal entries are not always repeated. The panel holds about 83,000 compounds, 20% with a hit somewhere; the sample as a whole holds those more often.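 Each cell line was grown in a 96-well plate and treated with one concentration of compound for 48 hours. Values below 10 were considered active.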 Activity calls are given as the source filed them.
How the values were obtained:
Experiment in all cases: NCI-60 one-dose screen, 48 h (100 = growth as untreated, 0 = no growth, -100 = all killed)
Details in all cases: 10 µM unless noted
SK-MEL-2 melanoma = tested on: SK-MEL-2 melanoma
EKVX NSCLC = tested on: EKVX NSCLC
SN12C renal = tested on: SN12C renal
UO-31 renal = tested on: UO-31 renal
TK-10 renal = tested on: TK-10 renal
ACHN renal = tested on: ACHN renal
CAKI-1 renal = tested on: CAKI-1 renal
A498 renal = tested on: A498 renal
CCRF-CEM leukemia = tested on: CCRF-CEM leukemia
MOLT-4 leukemia = tested on: MOLT-4 leukemia
SR leukemia = tested on: SR leukemia
RPMI-8226 leukemia = tested on: RPMI-8226 leukemia
OVCAR-8 ovarian = tested on: OVCAR-8 ovarian
OVCAR-5 ovarian = tested on: OVCAR-5 ovarian
OVCAR-4 ovarian = tested on: OVCAR-4 ovarian
SK-OV-3 ovarian = tested on: SK-OV-3 ovarian
IGROV1 ovarian = tested on: IGROV1 ovarian
OVCAR-3 ovarian = tested on: OVCAR-3 ovarian
HS 578T breast = tested on: HS 578T breast
NCI/ADR-RES ovarian = tested on: NCI/ADR-RES ovarian

Measured: growth

CCN1CCN(C(=O)[C@]23CC[C@@H](C)[C@H](C)[C@@H]2C2=CC[C@@H]4[C@@]5(C)CCC(=O)C(C)(C)[C@@H]5CC[C@@]4(C)[C@]2(C)CC3)CC1
inactive: SK-MEL-2 melanoma 12.3% | EKVX NSCLC 28.4% | TK-10 renal 18.7% | CAKI-1 renal 23.8% | OVCAR-8 ovarian 16.5% | OVCAR-4 ovarian 18% | SK-OV-3 ovarian 16.2% | IGROV1 ovarian 14.7% | OVCAR-3 ovarian 16.6%
active: SN12C renal 7.97% | UO-31 renal -9.67% | ACHN renal 9.64% | A498 renal -17.8% | CCRF-CEM leukemia -8.01% | MOLT-4 leukemia -15.9% | SR leukemia -13.4% | RPMI-8226 leukemia -34.4% | OVCAR-5 ovarian -3.73% | HS 578T breast -1.77% | NCI/ADR-RES ovarian 9.16%

NNCCc1ccccc1
inactive: SK-MEL-2 melanoma 100% and 106% | EKVX NSCLC 101% and 86.2% | SN12C renal 96.2% and 93% | UO-31 renal 77.5% | TK-10 renal 118% | ACHN renal 92% and 89.9% | CAKI-1 renal 99.7% and 88.3% | A498 renal 105% and 88.4% | CCRF-CEM leukemia 90.9% and 106% | MOLT-4 leukemia 104% and 96.4% | SR leukemia 106% and 104% | RPMI-8226 leukemia 95.3% and 110% | OVCAR-8 ovarian 116% and 96.7% | OVCAR-5 ovarian 93.1% | OVCAR-4 ovarian 101% and 96.9% | SK-OV-3 ovarian 108% and 94.9% | IGROV1 ovarian 97.2% | OVCAR-3 ovarian 122% and 100% | HS 578T breast 116% and 94.1% | NCI/ADR-RES ovarian 104% and 91.4%

N#CC1C(=O)c2ccccc2C1c1ccccc1 (stereo not given)
inactive: SK-MEL-2 melanoma 103% | EKVX NSCLC 103% | SN12C renal 101% and 98.5% | UO-31 renal 74% and 84.6% | TK-10 renal 109% and 106% | ACHN renal 108% and 103% | CAKI-1 renal 92.2% and 93.6% | A498 renal 128% and 99.1% | CCRF-CEM leukemia 98.2% and 94.2% | MOLT-4 leukemia 80.4% and 83.3% | SR leukemia 85.1% and 106% | RPMI-8226 leukemia 111% and 102% | OVCAR-8 ovarian 96.9% and 97.3% | OVCAR-5 ovarian 110% and 104% | OVCAR-4 ovarian 99.5% and 99.2% | SK-OV-3 ovarian 105% and 114% | IGROV1 ovarian 100% and 110% | OVCAR-3 ovarian 84.9% and 107% | HS 578T breast 116% and 105% | NCI/ADR-RES ovarian 108% and 107%

COc1ccc2c(c1)CC[C@@H]1[C@@H]2CC[C@]2(C)C3C(=CCC4C(=O)N(c5ccccc5)C(=O)C43)C[C@@H]12 (stereo not given in full)
inactive: SK-MEL-2 melanoma 95.7% | EKVX NSCLC 93% | SN12C renal 108% | UO-31 renal 74.3% | TK-10 renal 105% | ACHN renal 80.8% | CAKI-1 renal 71.7% | A498 renal 114% | CCRF-CEM leukemia 66.7% | MOLT-4 leukemia 74.2% | SR leukemia 99.1% | RPMI-8226 leukemia 61.2% | OVCAR-8 ovarian 86.2% | OVCAR-5 ovarian 75.7% | OVCAR-4 ovarian 78.8% | SK-OV-3 ovarian 103% | IGROV1 ovarian 113% | OVCAR-3 ovarian 87.3% | HS 578T breast 97.6% | NCI/ADR-RES ovarian 85.8%

Fc1ccccc1-c1cnn2cc(-c3ccccc3)cnc12
inactive: SK-MEL-2 melanoma 107% | EKVX NSCLC 103% | SN12C renal 92.1% | UO-31 renal 85.6% | TK-10 renal 104% | ACHN renal 101% | CAKI-1 renal 88.8% | A498 renal 87.8% | CCRF-CEM leukemia 93.3% | MOLT-4 leukemia 98.1% | SR leukemia 81.8% | RPMI-8226 leukemia 98% | OVCAR-8 ovarian 94.1% | OVCAR-5 ovarian 109% | OVCAR-4 ovarian 98.5% | SK-OV-3 ovarian 98% | IGROV1 ovarian 88% | OVCAR-3 ovarian 109% | HS 578T breast 93% | NCI/ADR-RES ovarian 95%

CN(C)CCCn1c2c(c3ccc(N4CCNCC4)cc3c1=O)C(=O)c1ccccc1-2
active: EKVX NSCLC -39% | SN12C renal 6.82% | UO-31 renal 2.6% | TK-10 renal -0.224% | ACHN renal -10.5% | CAKI-1 renal 5.62% | CCRF-CEM leukemia -4.22% | MOLT-4 leukemia -21.9% | SR leukemia -16.4% | RPMI-8226 leukemia -32.4% | OVCAR-8 ovarian -8.9% | OVCAR-4 ovarian -22.9% | SK-OV-3 ovarian 6.3% | IGROV1 ovarian 5.77% | OVCAR-3 ovarian -0.802% | NCI/ADR-RES ovarian -13.8%
inactive: SK-MEL-2 melanoma 39.6% | A498 renal 74.3% | OVCAR-5 ovarian 16.5% | HS 578T breast 49.1%

NCCOCCOc1ccccc1
inactive: SK-MEL-2 melanoma 101% | EKVX NSCLC 106% | SN12C renal 103% | UO-31 renal 86.8% | TK-10 renal 90.9% | ACHN renal 106% | CAKI-1 renal 88.3% | A498 renal 97.3% | CCRF-CEM leukemia 91.9% | MOLT-4 leukemia 101% | SR leukemia 101% | RPMI-8226 leukemia 88.7% | OVCAR-8 ovarian 107% | OVCAR-5 ovarian 104% | OVCAR-4 ovarian 98% | SK-OV-3 ovarian 112% | IGROV1 ovarian 103% | OVCAR-3 ovarian 106% | HS 578T breast 115% | NCI/ADR-RES ovarian 102%

COc1nc(=O)n(C2C=CC(=O)O2)cc1F (stereo not given)
active: SR leukemia -19.8%
inactive: SK-MEL-2 melanoma 106% | EKVX NSCLC 78.4% | SN12C renal 94.8% | UO-31 renal 56.3% | TK-10 renal 61.3% | ACHN renal 31.7% | CAKI-1 renal 40.1% | A498 renal 97.9% | CCRF-CEM leukemia 48.7% | MOLT-4 leukemia 33.5% | RPMI-8226 leukemia 70.1% | OVCAR-8 ovarian 46% | OVCAR-5 ovarian 129% | OVCAR-4 ovarian 71.3% | SK-OV-3 ovarian 98.7% | IGROV1 ovarian 116% | OVCAR-3 ovarian 33.8% | HS 578T breast 94.4% | NCI/ADR-RES ovarian 111%

Cc1n(Cc2ccc3ccccc3c2)c(Cl)c(Cl)[n+]1Cc1ccc2ccccc2c1
inactive: SK-MEL-2 melanoma 25.5% | EKVX NSCLC 51.1% | SN12C renal 30.7% | UO-31 renal 72.1% | TK-10 renal 52.5% | ACHN renal 80.8% | CAKI-1 renal 29.2% | A498 renal 40.3% | CCRF-CEM leukemia 14% | MOLT-4 leukemia 25.4% | OVCAR-8 ovarian 19.1% | OVCAR-5 ovarian 51.1% | SK-OV-3 ovarian 65.5% | HS 578T breast 46.6% | NCI/ADR-RES ovarian 98.8%
active: SR leukemia 6.73% | RPMI-8226 leukemia -16.8% | OVCAR-4 ovarian 3.21% | IGROV1 ovarian -8.24% | OVCAR-3 ovarian 5.54%

Nc1[nH]nc(Nc2ccccc2)c1-c1nc2ccccc2s1
inactive: SK-MEL-2 melanoma 26.8% | EKVX NSCLC 19% | SN12C renal 34.2% | UO-31 renal 18.8% | TK-10 renal 23% | ACHN renal 15.5% | CAKI-1 renal 25.1% | A498 renal 46.8% | SR leukemia 13.6% | RPMI-8226 leukemia 24% | OVCAR-8 ovarian 38.4% | OVCAR-5 ovarian 34.5% | OVCAR-4 ovarian 29.5% | SK-OV-3 ovarian 48.8% | IGROV1 ovarian 28.5% | OVCAR-3 ovarian 25.3% | HS 578T breast 47.2% | NCI/ADR-RES ovarian 30%
active: CCRF-CEM leukemia 8.45% | MOLT-4 leukemia 4.06%

COc1cc(/C=C2\C(=O)N(CCCCn3c4ccccc4c(=O)c4ccccc43)c3ccccc32)cc(OC)c1O
inactive: SK-MEL-2 melanoma 26.5% | EKVX NSCLC 74% | SN12C renal 71.1% | UO-31 renal 49.5% | TK-10 renal 120% | ACHN renal 63.3% | CAKI-1 renal 52% | A498 renal 75.5% | CCRF-CEM leukemia 15.9% | MOLT-4 leukemia 29% | SR leukemia 14.7% | RPMI-8226 leukemia 35.2% | OVCAR-8 ovarian 50.1% | OVCAR-5 ovarian 91% | OVCAR-4 ovarian 56.1% | SK-OV-3 ovarian 97.1% | IGROV1 ovarian 52.3% | OVCAR-3 ovarian 31.6% | HS 578T breast 68.8% | NCI/ADR-RES ovarian 48.6%

COc1cc(Cl)cc(-c2nn(C(=O)NS(=O)(=O)c3ccc(Cl)cc3)cc2-c2ccncc2)c1
inactive: SK-MEL-2 melanoma 95% | EKVX NSCLC 59.5% | SN12C renal 92.5% | UO-31 renal 63% | TK-10 renal 85.8% | ACHN renal 80.6% | CAKI-1 renal 91% | A498 renal 70.2% | CCRF-CEM leukemia 88% | MOLT-4 leukemia 76.2% | SR leukemia 80.5% | RPMI-8226 leukemia 77.2% | OVCAR-8 ovarian 27.5% | OVCAR-5 ovarian 87.4% | OVCAR-4 ovarian 16.5% | SK-OV-3 ovarian 84.7% | IGROV1 ovarian 82.6% | OVCAR-3 ovarian 98.3% | HS 578T breast 73.3% | NCI/ADR-RES ovarian 84.1%

O=[N+]([O-])c1cc(C(F)(F)F)ccc1Sc1ccc(C(F)(F)F)cc1[N+](=O)[O-]
active: MOLT-4 leukemia 9.53% | SR leukemia 7.21%
inactive: SK-MEL-2 melanoma 73.3% | EKVX NSCLC 87% | SN12C renal 72.8% | UO-31 renal 77.3% | TK-10 renal 98.7% | ACHN renal 86.6% | CAKI-1 renal 44.7% | A498 renal 87% | CCRF-CEM leukemia 14.5% | RPMI-8226 leukemia 34.2% | OVCAR-8 ovarian 85.7% | OVCAR-5 ovarian 132% | OVCAR-4 ovarian 44.6% | SK-OV-3 ovarian 56% | IGROV1 ovarian 77.7% | OVCAR-3 ovarian 92.3% | HS 578T breast 66.3% | NCI/ADR-RES ovarian 82.5%

From PubChem BioAssay (NCI)
